# From PMC11006913
# Experiments:
# Test in all cases: PBM; 200 nM protein, PBS
# Conditions in all cases: dsDNA, one strand shown
# HESX1 [1] = molecular target: HESX1 (Homo sapiens, UniProt Q9UBX0 95-180, R165K)
# SHOX [2] = molecular target: SHOX (Homo sapiens, UniProt O15266 103-189)
# HESX1 [3] = molecular target: HESX1 (Homo sapiens, UniProt Q9UBX0 95-180)
# MSX2 = MSX2 (Homo sapiens, UniProt P35548 130-214, R199I)
# SHOX [4] = molecular target: SHOX (Homo sapiens, UniProt O15266 103-189, R173C)
# HESX1 [5] = molecular target: HESX1 (Homo sapiens, UniProt Q9UBX0 95-180, R109Q)
# PROP1 [6] = molecular target: PROP1 (Homo sapiens, UniProt O75360 56-141, R99H)
# HESX1 [7] = molecular target: HESX1 (Homo sapiens, UniProt Q9UBX0 95-180, P111T)
# HESX1 [8] = molecular target: HESX1 (Homo sapiens, UniProt Q9UBX0 95-180, F115L)
# ALX4 = ALX4 (Homo sapiens, UniProt Q9H161 200-286, Q225E)
# ALX1 [9] = molecular target: ALX1 (Homo sapiens, UniProt Q15699 118-204, L144V)
# ALX3 [10] = molecular target: ALX3 (Homo sapiens, UniProt O95076 139-225, N203Q)
# ALX1 [11] = molecular target: ALX1 (Homo sapiens, UniProt Q15699 118-204, L144R)
# ALX3 [12] = molecular target: ALX3 (Homo sapiens, UniProt O95076 139-225)
# PROP1 [13] = molecular target: PROP1 (Homo sapiens, UniProt O75360 56-141)
# ALX3 [14] = molecular target: ALX3 (Homo sapiens, UniProt O95076 139-225, L168Q)
# ALX3 [15] = molecular target: ALX3 (Homo sapiens, UniProt O95076 139-225, L168V)
# PROP1 [16] = molecular target: PROP1 (Homo sapiens, UniProt O75360 56-141, F88S)
# ALX1 [17] = molecular target: ALX1 (Homo sapiens, UniProt Q15699 118-204)
# ALX3 [18] = molecular target: ALX3 (Homo sapiens, UniProt O95076 139-225, N203S)
# Chain of ALX3 (Homo sapiens, UniProt O95076 139-225, N203S) (O95076 139-225 N203S): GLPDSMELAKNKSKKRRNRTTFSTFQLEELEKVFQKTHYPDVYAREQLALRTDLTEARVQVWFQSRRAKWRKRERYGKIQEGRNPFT
# Chain of HESX1 (Homo sapiens, UniProt Q9UBX0 95-180, F115L) (Q9UBX0 95-180 F115L): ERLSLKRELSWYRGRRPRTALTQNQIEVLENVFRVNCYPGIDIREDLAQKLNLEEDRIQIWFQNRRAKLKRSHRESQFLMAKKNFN
# Chain of HESX1 (Homo sapiens, UniProt Q9UBX0 95-180) (Q9UBX0 95-180): as the sequence (Q9UBX0 95-180 F115L) above, with L21F counted along it
# Chain of HESX1 (Homo sapiens, UniProt Q9UBX0 95-180, R165K) (Q9UBX0 95-180 R165K): as the sequence (Q9UBX0 95-180 F115L) above, with L21F, R71K counted along it
# Chain of HESX1 (Homo sapiens, UniProt Q9UBX0 95-180, R109Q) (Q9UBX0 95-180 R109Q): as the sequence (Q9UBX0 95-180 F115L) above, with R15Q, L21F counted along it
# Chain of ALX3 (Homo sapiens, UniProt O95076 139-225, L168V) (O95076 139-225 L168V): as the sequence (O95076 139-225 N203S) above, with L30V, S65N counted along it
# Chain of MSX2 (P35548 130-214 R199I): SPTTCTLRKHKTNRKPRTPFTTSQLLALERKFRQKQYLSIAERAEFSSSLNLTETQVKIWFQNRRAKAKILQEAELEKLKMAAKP
# Chain of PROP1 (Homo sapiens, UniProt O75360 56-141, R99H) (O75360 56-141 R99H): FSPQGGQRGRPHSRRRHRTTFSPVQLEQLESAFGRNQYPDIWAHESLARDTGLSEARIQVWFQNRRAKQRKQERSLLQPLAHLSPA
# Chain of ALX1 (Homo sapiens, UniProt Q15699 118-204, L144R) (Q15699 118-204 L144R): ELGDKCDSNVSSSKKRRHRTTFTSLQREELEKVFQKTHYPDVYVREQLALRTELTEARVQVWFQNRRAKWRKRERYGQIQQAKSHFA
# Chain of ALX3 (Homo sapiens, UniProt O95076 139-225) (O95076 139-225): as the sequence (O95076 139-225 N203S) above, with S65N counted along it
# Chain of ALX3 (Homo sapiens, UniProt O95076 139-225, L168Q) (O95076 139-225 L168Q): as the sequence (O95076 139-225 N203S) above, with L30Q, S65N counted along it
# Chain of ALX1 (Homo sapiens, UniProt Q15699 118-204, L144V) (Q15699 118-204 L144V): as the sequence (Q15699 118-204 L144R) above, with R27V counted along it
# Chain of ALX4 (Q9H161 200-286 Q225E): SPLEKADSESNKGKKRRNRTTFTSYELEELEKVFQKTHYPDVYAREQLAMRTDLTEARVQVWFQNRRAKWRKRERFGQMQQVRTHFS
# Chain of HESX1 (Homo sapiens, UniProt Q9UBX0 95-180, P111T) (Q9UBX0 95-180 P111T): as the sequence (Q9UBX0 95-180 F115L) above, with P17T, L21F counted along it
# Chain of PROP1 (Homo sapiens, UniProt O75360 56-141, F88S) (O75360 56-141 F88S): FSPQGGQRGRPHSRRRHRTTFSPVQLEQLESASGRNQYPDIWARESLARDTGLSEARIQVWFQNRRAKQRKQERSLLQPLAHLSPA
# Chain of ALX1 (Homo sapiens, UniProt Q15699 118-204) (Q15699 118-204): as the sequence (Q15699 118-204 L144R) above, with R27L counted along it
# Chain of PROP1 (Homo sapiens, UniProt O75360 56-141) (O75360 56-141): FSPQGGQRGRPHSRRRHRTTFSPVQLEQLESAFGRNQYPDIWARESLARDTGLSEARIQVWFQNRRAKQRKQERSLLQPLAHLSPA
# Chain of ALX3 (Homo sapiens, UniProt O95076 139-225, N203Q) (O95076 139-225 N203Q): as the sequence (O95076 139-225 N203S) above, with S65Q counted along it
# Chain of SHOX (Homo sapiens, UniProt O15266 103-189) (O15266 103-189): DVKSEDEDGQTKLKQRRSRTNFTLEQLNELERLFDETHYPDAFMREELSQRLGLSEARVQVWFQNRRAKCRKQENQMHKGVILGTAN
# Chain of SHOX (Homo sapiens, UniProt O15266 103-189, R173C) (O15266 103-189 R173C): as the sequence (O15266 103-189) above, with R71C counted along it
sequence,measurement,setting,value
GACAATTA,binding signal,HESX1 [1],"11.7 upbm affinity estimate (log intensity, higher = more binding, comparable within an allelic series)"
same,binding signal,SHOX [2],"11.6 upbm affinity estimate (log intensity, higher = more binding, comparable within an allelic series)"
same,binding signal,HESX1 [3],"12 upbm affinity estimate (log intensity, higher = more binding, comparable within an allelic series)"
same,binding signal,MSX2,"12.7 upbm affinity estimate (log intensity, higher = more binding, comparable within an allelic series)"
same,binding signal,SHOX [4],"9.21 upbm affinity estimate (log intensity, higher = more binding, comparable within an allelic series)"
same,binding signal,HESX1 [5],"8.59 upbm affinity estimate (log intensity, higher = more binding, comparable within an allelic series)"
same,binding signal,PROP1 [6],"10.8 upbm affinity estimate (log intensity, higher = more binding, comparable within an allelic series)"
same,binding signal,HESX1 [7],"10.4 upbm affinity estimate (log intensity, higher = more binding, comparable within an allelic series)"
same,binding signal,HESX1 [8],"7.41 upbm affinity estimate (log intensity, higher = more binding, comparable within an allelic series)"
AATTAACT,binding signal,HESX1 [1],"12.1 upbm affinity estimate (log intensity, higher = more binding, comparable within an allelic series)"
same,binding signal,SHOX [2],"11.8 upbm affinity estimate (log intensity, higher = more binding, comparable within an allelic series)"
same,binding signal,ALX4,"13.4 upbm affinity estimate (log intensity, higher = more binding, comparable within an allelic series)"
same,binding signal,HESX1 [3],"12.2 upbm affinity estimate (log intensity, higher = more binding, comparable within an allelic series)"
same,binding signal,MSX2,"12.4 upbm affinity estimate (log intensity, higher = more binding, comparable within an allelic series)"
same,binding signal,ALX1 [9],"11.7 upbm affinity estimate (log intensity, higher = more binding, comparable within an allelic series)"
same,binding signal,ALX3 [10],"8.48 upbm affinity estimate (log intensity, higher = more binding, comparable within an allelic series)"
same,binding signal,SHOX [4],"9.37 upbm affinity estimate (log intensity, higher = more binding, comparable within an allelic series)"
same,binding signal,ALX1 [11],"11.4 upbm affinity estimate (log intensity, higher = more binding, comparable within an allelic series)"
same,binding signal,ALX3 [12],"12.5 upbm affinity estimate (log intensity, higher = more binding, comparable within an allelic series)"
same,binding signal,PROP1 [13],"11.5 upbm affinity estimate (log intensity, higher = more binding, comparable within an allelic series)"
same,binding signal,HESX1 [5],"9.2 upbm affinity estimate (log intensity, higher = more binding, comparable within an allelic series)"
same,binding signal,PROP1 [6],"11.4 upbm affinity estimate (log intensity, higher = more binding, comparable within an allelic series)"
same,binding signal,ALX3 [14],"10.7 upbm affinity estimate (log intensity, higher = more binding, comparable within an allelic series)"
same,binding signal,HESX1 [7],"10.7 upbm affinity estimate (log intensity, higher = more binding, comparable within an allelic series)"
same,binding signal,ALX3 [15],"10.2 upbm affinity estimate (log intensity, higher = more binding, comparable within an allelic series)"
same,binding signal,PROP1 [16],"7.8 upbm affinity estimate (log intensity, higher = more binding, comparable within an allelic series)"
same,binding signal,HESX1 [8],"7.81 upbm affinity estimate (log intensity, higher = more binding, comparable within an allelic series)"
same,binding signal,ALX1 [17],"12.3 upbm affinity estimate (log intensity, higher = more binding, comparable within an allelic series)"
same,binding signal,ALX3 [18],"8.69 upbm affinity estimate (log intensity, higher = more binding, comparable within an allelic series)"
GAGGGGGC,binding signal,HESX1 [1],"6.47 upbm affinity estimate (log intensity, higher = more binding, comparable within an allelic series)"
same,binding signal,HESX1 [3],"6.37 upbm affinity estimate (log intensity, higher = more binding, comparable within an allelic series)"
same,binding signal,HESX1 [5],"6.41 upbm affinity estimate (log intensity, higher = more binding, comparable within an allelic series)"
same,binding signal,HESX1 [7],"6.44 upbm affinity estimate (log intensity, higher = more binding, comparable within an allelic series)"
same,binding signal,HESX1 [8],"6.41 upbm affinity estimate (log intensity, higher = more binding, comparable within an allelic series)"
AATTAAGT,binding signal,HESX1 [1],"11.6 upbm affinity estimate (log intensity, higher = more binding, comparable within an allelic series)"
same,binding signal,SHOX [2],"11.8 upbm affinity estimate (log intensity, higher = more binding, comparable within an allelic series)"
same,binding signal,ALX4,"13 upbm affinity estimate (log intensity, higher = more binding, comparable within an allelic series)"
same,binding signal,HESX1 [3],"11.6 upbm affinity estimate (log intensity, higher = more binding, comparable within an allelic series)"
same,binding signal,MSX2,"12.2 upbm affinity estimate (log intensity, higher = more binding, comparable within an allelic series)"
same,binding signal,ALX1 [9],"11.7 upbm affinity estimate (log intensity, higher = more binding, comparable within an allelic series)"
same,binding signal,ALX3 [10],"8.5 upbm affinity estimate (log intensity, higher = more binding, comparable within an allelic series)"
same,binding signal,SHOX [4],"9.31 upbm affinity estimate (log intensity, higher = more binding, comparable within an allelic series)"
same,binding signal,ALX1 [11],"11.4 upbm affinity estimate (log intensity, higher = more binding, comparable within an allelic series)"
same,binding signal,ALX3 [12],"12.5 upbm affinity estimate (log intensity, higher = more binding, comparable within an allelic series)"
same,binding signal,PROP1 [13],"11.3 upbm affinity estimate (log intensity, higher = more binding, comparable within an allelic series)"
same,binding signal,HESX1 [5],"8.53 upbm affinity estimate (log intensity, higher = more binding, comparable within an allelic series)"
same,binding signal,PROP1 [6],"11.2 upbm affinity estimate (log intensity, higher = more binding, comparable within an allelic series)"
same,binding signal,ALX3 [14],"10.5 upbm affinity estimate (log intensity, higher = more binding, comparable within an allelic series)"
same,binding signal,HESX1 [7],"10.3 upbm affinity estimate (log intensity, higher = more binding, comparable within an allelic series)"
same,binding signal,ALX3 [15],"10 upbm affinity estimate (log intensity, higher = more binding, comparable within an allelic series)"
same,binding signal,PROP1 [16],"7.71 upbm affinity estimate (log intensity, higher = more binding, comparable within an allelic series)"
same,binding signal,HESX1 [8],"7.65 upbm affinity estimate (log intensity, higher = more binding, comparable within an allelic series)"
same,binding signal,ALX1 [17],"12.3 upbm affinity estimate (log intensity, higher = more binding, comparable within an allelic series)"
same,binding signal,ALX3 [18],"8.69 upbm affinity estimate (log intensity, higher = more binding, comparable within an allelic series)"
CAATTAGG,binding signal,HESX1 [1],"12.5 upbm affinity estimate (log intensity, higher = more binding, comparable within an allelic series)"
same,binding signal,SHOX [2],"12.1 upbm affinity estimate (log intensity, higher = more binding, comparable within an allelic series)"
same,binding signal,ALX4,"12.8 upbm affinity estimate (log intensity, higher = more binding, comparable within an allelic series)"
same,binding signal,HESX1 [3],"12.7 upbm affinity estimate (log intensity, higher = more binding, comparable within an allelic series)"
same,binding signal,MSX2,"12.7 upbm affinity estimate (log intensity, higher = more binding, comparable within an allelic series)"
same,binding signal,ALX1 [9],"11.5 upbm affinity estimate (log intensity, higher = more binding, comparable within an allelic series)"
same,binding signal,ALX3 [10],"8.27 upbm affinity estimate (log intensity, higher = more binding, comparable within an allelic series)"
same,binding signal,SHOX [4],"9.72 upbm affinity estimate (log intensity, higher = more binding, comparable within an allelic series)"
same,binding signal,ALX1 [11],"10.9 upbm affinity estimate (log intensity, higher = more binding, comparable within an allelic series)"
same,binding signal,ALX3 [12],"12.2 upbm affinity estimate (log intensity, higher = more binding, comparable within an allelic series)"
same,binding signal,PROP1 [13],"11.3 upbm affinity estimate (log intensity, higher = more binding, comparable within an allelic series)"
same,binding signal,HESX1 [5],"9.39 upbm affinity estimate (log intensity, higher = more binding, comparable within an allelic series)"
same,binding signal,PROP1 [6],"11.5 upbm affinity estimate (log intensity, higher = more binding, comparable within an allelic series)"
same,binding signal,ALX3 [14],"10.4 upbm affinity estimate (log intensity, higher = more binding, comparable within an allelic series)"
same,binding signal,HESX1 [7],"11.2 upbm affinity estimate (log intensity, higher = more binding, comparable within an allelic series)"
same,binding signal,ALX3 [15],"9.81 upbm affinity estimate (log intensity, higher = more binding, comparable within an allelic series)"
same,binding signal,PROP1 [16],"7.6 upbm affinity estimate (log intensity, higher = more binding, comparable within an allelic series)"
same,binding signal,HESX1 [8],"7.73 upbm affinity estimate (log intensity, higher = more binding, comparable within an allelic series)"
same,binding signal,ALX1 [17],"12.1 upbm affinity estimate (log intensity, higher = more binding, comparable within an allelic series)"
same,binding signal,ALX3 [18],"8.37 upbm affinity estimate (log intensity, higher = more binding, comparable within an allelic series)"
